WRN helicase inh-1: blocks human WRN helicase. Potency, µM (top dose mostly 114 µM), without a hit: top-dose activity change, negative = inhibition, usual class: inhibitors. AID 651768. WRN helicase unwinding, fluorescent forked duplex, kinetic. Q14191. 0.46% of 360,000 active; further: potency means the concentration at half of the fitted maximal effect; on the % scale 0 is the no-effect control and ±100 the full control effect; nearly all actives have a fitted effect of over 55% in size
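Fluorescence dequenching readout, ex 525 nm/em 598 nm, kinetic mode: forked duplex DNA (100 nM final) with adjacent fluorophore and quencher unwound by WRN (20 nM final) with 2 mM ATP. Compound preincubation 15 min, room temperature.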
PI5P4K alpha inh: inhibitors of human PI5P4K alpha; PI5P4Kalpha enzyme, ADP-Glo luminescence, 60 min; active compounds read low; 1.2% of 330,000 active; P48426; max response, %; active means max response of -50% or lower; inconclusive means between -30% and -50%; inactive means -30% or higher; further: value at the top dose of about 77 µM; on the % scale 0 is the no-effect control and ±100 the full control effect
Target sequence (P48426 whole entry, looked up): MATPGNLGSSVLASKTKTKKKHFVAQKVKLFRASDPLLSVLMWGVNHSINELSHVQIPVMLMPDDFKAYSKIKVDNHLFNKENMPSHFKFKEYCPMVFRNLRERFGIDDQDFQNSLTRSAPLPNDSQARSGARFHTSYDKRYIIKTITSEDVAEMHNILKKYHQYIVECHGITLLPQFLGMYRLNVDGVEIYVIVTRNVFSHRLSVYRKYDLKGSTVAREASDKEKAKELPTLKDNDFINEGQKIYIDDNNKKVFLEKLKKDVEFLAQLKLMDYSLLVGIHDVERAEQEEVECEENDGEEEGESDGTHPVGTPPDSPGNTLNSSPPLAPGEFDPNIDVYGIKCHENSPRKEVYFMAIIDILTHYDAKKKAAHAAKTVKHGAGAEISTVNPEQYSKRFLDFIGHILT
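Single end-point luminescence (ADP-Glo) quantified ADP from PI5P4Kalpha turnover; ATP 5 microM final, 1 h at RT, 0.1% CHAPS and 0.28 mM EGTA in HEPES pH 7.4.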
FEN1 inhibitor: human FEN1 inhibition | P39748 | Potency, µM (highest dose often 114 µM), without a hit: top-dose activity change, negative = inhibition, actives largely listed as inhibitors | AID 588795 | 0.35% of 390,000 active | Recombinant FEN1 flap cleavage, fluorescence, 15 min; further: potency means the concentration at half of the fitted maximal effect; on the % scale 0 is the no-effect control and ±100 the full control effect; nearly all actives have a fitted effect of over 65% in size
Target sequence (P39748 whole entry, looked up): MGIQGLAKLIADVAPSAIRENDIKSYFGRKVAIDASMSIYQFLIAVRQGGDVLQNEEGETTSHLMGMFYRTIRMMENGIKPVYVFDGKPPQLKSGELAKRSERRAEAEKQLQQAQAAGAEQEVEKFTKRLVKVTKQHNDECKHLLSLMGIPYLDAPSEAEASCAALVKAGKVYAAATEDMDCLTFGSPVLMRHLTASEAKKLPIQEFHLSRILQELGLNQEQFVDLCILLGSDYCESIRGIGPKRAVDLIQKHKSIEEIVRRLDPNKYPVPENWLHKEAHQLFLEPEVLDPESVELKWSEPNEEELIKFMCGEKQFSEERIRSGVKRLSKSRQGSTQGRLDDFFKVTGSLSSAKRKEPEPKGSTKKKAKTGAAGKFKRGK
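FEN1 at 10 nM, compound pretreatment for 15 min (room temperature), 50 nM final substrate to initiate; endpoint reads at 0 and 15 min; DMSO-only plates used as vehicle background.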
TCR act: activators of T cell receptors | primary human leukocytes, anti-CD3, IL-2 HTRF, 48 h | Potency, µM (highest dose often 9.22 µM), inactives show at the top dose activation of IL-2 secretion, actives largely listed as activators | 330,000 tested, under 10 active | AID 504894; further: % of control where 0% means no effect
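TCR engagement came from a-CD3 beads alone, with compounds added to primary human leukocytes for 48 hr. Secreted IL-2 bridged europium cryptate- and d2-labelled anti-IL-2 antibodies, giving FRET emission at 665nm after 320nm excitation.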
VDR inhibitor: inhibitors of human vitamin D receptor; P11473; VDR-SRC2-3 peptide fluorescence polarization, 2 h; Potency, µM, without a hit: max response, negative = inhibition, hits mostly inhibitors; 0.93% of 400,000 active; AID 504847; further: potency means the concentration at half of the fitted maximal effect; on the % scale 0 is the no-effect control and ±100 the full control effect
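Signal is fluorescence polarization, reporting how far test compounds block the interaction of VDR with the SRC2-3 coregulator peptide after a 2 h room-temperature incubation.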
PLK1 PBD inh: inhibitors of human PLK1 polo-box domain binding; Plk1 PBD binding of FITC phosphopeptide, fluorescence polarization; Potency, µM, without a hit: max response, negative = inhibition, usual class: inhibitors; 2.8% of 360,000 active; AID 720504; further: potency means the concentration at half of the fitted maximal effect; series mostly up to about 57 µM; on the % scale 0 is the no-effect control and ±100 the full control effect; nearly all actives have a fitted effect of over 65% in size
WRN helicase inh-2: confirmation of human WRN helicase inhibitors; shares compounds with WRN helicase inh-1; WRN helicase DNA unwinding, fluorescence kinetic; Potency, µM (highest dose often 57.1 µM), for the others: top-dose activity, negative = inhibition, hits mostly inhibitors; 63% of 610 active; further: potency means the concentration at half of the fitted maximal effect; nearly all actives have a fitted effect of over 65% in size
TO DNA binding: counter-screen for WRN helicase inhibitors: DNA binding; thiazole orange DNA binding displacement, fluorescence; shares compounds with WRN helicase inh-1; 10% of 610 active; Potency, µM (highest dose often 57.1 µM), inactives show at the highest dose activity change, negative = inhibition, usual class: inhibitors; AID 720499;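 further: drop in dye fluorescence marks compound binding to DNA; potency means the concentration at half of the fitted maximal effect; on the % scale 0 is the no-effect control and ±100 the full control effect; nearly all actives have a fitted effect of over 60% in size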
BLM counter: counter-screen for WRN helicase inhibitors: human BLM helicase inhibition. shares compounds with WRN helicase inh-1. Recombinant BLM helicase DNA unwinding, red fluorescence. Potency, µM (series often up to 57.1 µM), without a hit: at the top dose activity change, negative = inhibition, actives largely listed as inhibitors. 60% of 610 active; further: potency means the concentration at half of the fitted maximal effect; nearly all actives have a fitted effect of over 60% in size
ADP-Glo counter: counter-screen for PI5P4K inhibitors: ADP-Glo detection interference, no enzyme | shares compounds with PI5P4K alpha inh | ADP-Glo detection counter-screen, luciferase luminescence, no enzyme | Potency, µM (titrated, usually from 76.9 µM), inactives show at the highest dose activity change, negative = inhibition, hits mostly inhibitors | 1,100 tested, under 10 active | AID 743285
TbPYK confirm: Trypanosoma brucei pyruvate kinase inhibition, cherry-pick confirmation; 67% of 890 active; Potency, µM (series often up to 76.9 µM), inactives show at the top dose activity change, negative = inhibition, hits mostly inhibitors; shares compounds with PLK1 PBD inh; recombinant TbPYK, Kinase-Glo ATP luminescence; further: potency means the concentration at half of the fitted maximal effect; on the % scale 0 is the no-effect control and ±100 the full control effect; nearly all actives have a fitted effect of over 70% in size
TbPYK ADP-Glo: inhibits T. brucei pyruvate kinase in orthogonal ADP-Glo assay | shares compounds with PLK1 PBD inh | recombinant TbPYK, ADP-Glo luminescence, 60 min | Potency, µM (highest dose often 76.9 µM), for the others: top-dose activity change, negative = inhibition, hits mostly inhibitors | 62% of 890 active | AID 720584; further: potency means the concentration at half of the fitted maximal effect; on the % scale 0 is the no-effect control and ±100 the full control effect; nearly all actives have a fitted effect of over 75% in size
* hit, by the source's call; ? = inconclusive; nt = no result given; [ ] = remark or other dose. The list is not random: actives were taken first. Their share in the collection is about 3.7%. Unless noted, the call rests on the fitted dose curve; in most records, active means well fitted curve in the direction sought with a large enough effect; inconclusive means small, poorly fitted or top-dose-only effect, or another doubt; inactive means no such curve, though single readings can be large; an effect the other way counts as inactive or inconclusive.

SMILES	WRN helicase inh-1	PI5P4K alpha inh	FEN1 inhibitor	TCR act	VDR inhibitor	PLK1 PBD inh	WRN helicase inh-2	TO DNA binding	BLM counter	ADP-Glo counter	others
CNS(=O)(=O)c1cccc(C(=O)OCc2cc(=O)n3cc(Br)ccc3n2)c1	-6%	-19	-2%	-2%[46.1 µM]	-7%	-17%	nt	nt	nt	nt
COC(=O)C(c1ccc(OC)c(OC)c1)C1c2ccccc2C=C(C)N1C(=O)OC (stereo unspecified)	nt	nt	nt	nt	-5%	nt	nt	nt	nt	nt
CC(C)C[C@H](NC(=O)CN(C)C(=O)[C@H](Cc1ccccc1)NC(=O)[C@H](Cc1ccccc1)NC(=O)[C@H](CCC(N)=O)NC(=O)[C@H](CCC(N)=O)NC(=O)[C@@H]1CCCN1C(=O)[C@H](CCCCN)NC(=O)[C@@H]1CCCN1C(=O)[C@@H](N)CCCN=C(N)N)C(=O)N[C@@H](CCS(C)(=O)=O)C(N)=O	nt	nt	nt	nt	-11%	nt	nt	nt	nt	nt
CCCCNc1nc(Oc2ccc(=O)n(C)n2)nc(N2CCOCC2)n1	nt	nt	-3%	nt	10%	nt	nt	nt	nt	nt
Cc1cccc(OCC(=O)Nc2cccc(C(=O)Nc3ccccc3C(=O)O)c2)c1	-28%	-52*	-2%	-9%[46.1 µM]	-3%	-18%	nt	nt	nt	5%
O=C(c1cccc(-n2cccc2)c1)N1CCN(S(=O)(=O)c2ccccc2)CC1	18µM*	-69*	?	-2%	-15%	?	4.3µM*	?	1.1µM*	3%
O=C(COc1ccc([N+](=O)[O-])cc1)Nc1cccnc1	-13%	-54*	4%	-1%	-24%	-6%	nt	nt	nt	-2%
Cc1ccc(C2=NC(=O)/C(=C/c3cc(O)c(O)c(Br)c3)S2)cc1	7.9µM*	-82*	11µM*	0%	?	?	1.7µM*	6.8µM*	0.76µM*	nt	TbPYK confirm=32µM*;TbPYK ADP-Glo=?
CCc1nnc(NC(=O)c2cc(-c3ccco3)nc3ccccc23)s1	35µM*	-78*	?	2%	-9%	?	?	24µM*	1.9µM*	-6%
CCCC(=O)NC1=C(Cl)C(=O)c2ccccc2C1=O	25µM*	-58*	-33%	0%	7.9µM*	3µM*	-17%	4.8µM*	24µM*	nt	TbPYK confirm=7.1µM*;TbPYK ADP-Glo=7.1µM*
CC[C@]12c3[nH]c4cc(-c5ccco5)ccc4c3CCN1C(=O)[C@@H](CC(=O)NCCC1=CCCCC1)C[C@@H]2C(=O)N1CCN(C(=O)c2ccco2)CC1	-5%[11.6 µM]	-73*	-7%	-1%[46.1 µM]	?	-5%	nt	nt	nt	1%
CCN(CC(=O)N1CCC(C(N)=O)CC1)S(=O)(=O)c1cc(Cl)ccc1Cl	8%	-52*	0%	-5%	-2%	?	nt	nt	nt	4%
Cc1ccc(C)n1/N=C1/NC(=O)CS1	16µM*	-52*	32µM*	2%	20%	?	24µM*	-9%	5.4µM*	nt
CCCC1(c2ccccc2)NC(=O)N(CC(=O)NCc2ccc(C)cc2)C1=O (stereo unspecified)	0%	-8	-2%	4%	4%	-6%	nt	nt	nt	nt
Cc1cc(=O)n(CC(=O)NC(C)c2ccccc2)c2c1c(C)nn2-c1cccc(F)c1 (stereo unspecified)	nt	nt	11%	nt	9%	nt	nt	nt	nt	nt
O=C1/C(=C/C=C/c2ccco2)SC(=S)N1c1ccc(O)cc1	32µM*	-102*	14µM*	-9%	-26%	?	12µM*	?	8.6µM*	nt
COC1=C(OC)C(=O)C(Sc2ccc3ccccc3c2)=CC1=O	20µM*	-91*	5%	3%	8.9µM*	0.75µM*	9%	-8%	-6%	nt	TbPYK confirm=0.35µM*;TbPYK ADP-Glo=2.2µM*
COc1ccccc1NCCC(=O)OCC(=O)NCc1ccco1	?	-60*	-11%	4%	9%	-19%	nt	nt	nt	0%
COc1ccc(C2=C(N3CCN(c4cccc(C)c4)C(C)C3)c3ccccc3C2=O)cc1 (stereo unspecified)	nt	nt	12%	nt	4%	nt	nt	nt	nt	nt
O=C(O)C1NCc2[nH]cnc2C1c1ccccc1 (stereo unspecified)	nt	nt	nt	nt	nt	nt	-27%	-3%	?	nt
CN(Cc1cc(Cl)cc(Cl)c1)CC(C(=O)c1ccccc1)c1ccccc1 (stereo unspecified)	-9%	-4	-19%	-2%	-19%	-6%	nt	nt	nt	nt
O=C(NC(c1ccc(Cl)cc1)c1cc(Cl)c2cccnc2c1O)c1cccnc1 (stereo unspecified)	-7%	-63*	-17%	3%[46.1 µM]	-11%	3%	nt	nt	nt	-9%
O=C1ON=C(c2ccc([N+](=O)[O-])cc2)/C1=C/c1ccccc1O	?	?	9%	0%	79µM*	1.7µM*	-29%	-7%	-28%	nt	TbPYK confirm=?;TbPYK ADP-Glo=-28%
COc1ccccc1N(CC(=O)NCc1ccco1)S(=O)(=O)c1ccc(C)cc1	35µM*	-80*	?	-1%	-13%	27µM*	17µM*	29%	14µM*	-2%
Cc1ccc(CNc2nc(NCc3ccccc3)nc3ccsc23)c(C)c1	-6%	nt	nt	nt	nt	-2%	nt	nt	nt	-2%
SMILES	WRN helicase inh-1	PI5P4K alpha inh	FEN1 inhibitor	TCR act	VDR inhibitor	PLK1 PBD inh	WRN helicase inh-2	TO DNA binding	BLM counter	ADP-Glo counter	others
CNc1ccc(Br)cc(C(=O)/C=C/c2ccc(OC)cc2OC)c1=O	?	?	?	2%[46.1 µM]	?	?	nt	nt	nt	nt
COc1cccc(C(=O)Nc2cccc(C(=O)NC3=NN(c4c(Cl)cc(Cl)cc4Cl)C(=O)C3)c2)c1	?	-58*	?	-9%[46.1 µM]	-5%	?	?	?	?	3%
O=C(Cc1ccc(Br)cc1)NO	nt	nt	0%	nt	nt	nt	nt	nt	nt	nt
CC(C)(C)[C@H]1CCC(=O)N(CCSc2ccc(Br)cc2)CC1	nt	nt	-15%	nt	nt	nt	nt	nt	nt	nt
CC1(C)CCCN(C(=O)c2coc(=O)c(Br)c2)C1	18µM*	-82*	56µM*	-2%	-9%	11µM*	1.9µM*	?	0.48µM*	nt
CC1(C)OB(c2cnc(C#N)nc2)OC1(C)C	nt	nt	18%	nt	nt	nt	nt	nt	nt	nt
